Sampled rows, rich in hits. Any-hit rate of the full collection: about 1.5%.
AID504770: growth inhibitors of E. coli YBA685 in a screen for V. cholerae RctB (chromosome II replication) inhibitors | E. coli YBA685 rctB-dependent plasmid, OD600 growth, 3 h; stronger effect = lower value | z-score (concentration not given with the values) | 130,000 tested, 0.27% active | AID 504770; in the data active means z-score below about -2, passing the limit was not always enough
PV pol inh: inhibitors of poliovirus RNA polymerase binding and polymerization. % elongation, % (compound at 16.7 µg/mL). 150,000 tested, 0.66% active. P03300. AID 588519. poliovirus polymerase elongation, fluorescence polarization; stronger effect = lower value; in the data active means % elongation below about 90%
Mtb MbtI inh: blocks the Mycobacterium tuberculosis siderophore enzyme MbtI. purified MbtI enzyme, fluorescence intensity read-out. inhibition, % (no concentration beside the values). 100,000 tested, 0.89% active; in the data active means inhibition mostly above about 56%, no sharp cut-off; inactive means mostly below about 77%
Mtb MenB inh: inhibitors of Mycobacterium tuberculosis MenB enzyme; MenB enzyme assay, absorbance read-out; inhibition, % (concentration not given with the values); 100,000 tested, 0.43% active; AID 540299; in the data active means inhibition above about 21%, passing the limit was not always enough
Target sequence (P9WNP5 whole entry, looked up): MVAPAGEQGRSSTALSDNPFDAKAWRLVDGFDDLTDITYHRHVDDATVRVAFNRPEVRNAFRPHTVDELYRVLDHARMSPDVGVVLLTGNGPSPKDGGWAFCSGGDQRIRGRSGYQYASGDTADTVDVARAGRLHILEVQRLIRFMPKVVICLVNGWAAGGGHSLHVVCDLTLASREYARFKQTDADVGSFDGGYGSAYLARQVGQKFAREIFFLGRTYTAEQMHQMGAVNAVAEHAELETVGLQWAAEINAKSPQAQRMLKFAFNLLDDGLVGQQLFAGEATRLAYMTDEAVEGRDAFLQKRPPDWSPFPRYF
Large screens that a line does not name were inactive; ! = not active in a repeat.

O=C(Nc1ccc(N2C(=O)C=CC2=O)cc1Cl)c1ccco1	Mtb MbtI inh 96
CCO/C=C1\C(=O)N(c2ccccc2)C(=O)c2ccccc21	PV pol inh 80 (no result: Mtb MenB inh)
Cc1nc(C(=O)Oc2ccc(Cl)cc2)sc1C(=O)Oc1ccc(Cl)cc1	PV pol inh 42.0
Cc1cc(NC(=O)CCCN2C(=O)/C(=C\c3ccco3)SC2=S)no1	none
FC(F)(F)c1cccc(Nc2nc3nonc3nc2Nc2ccc(Cl)cc2)c1	none (no result: AID504770, Mtb MbtI inh, Mtb MenB inh)
CC1(C)OC(=O)C(=CNC(Cc2ccccc2)C(=O)O)C(=O)O1 (stereo not given)	none
Cc1cc2c(cc1C)C(=O)C(N1CCOCC1)=C(c1ccccc1)C2=O	Mtb MbtI inh 54
O=C1OC2CC3CC2C1C3C(=O)N1CCc2ccccc21 (stereo not given)	none
CCc1nn2c(=O)cc(COC(=O)c3ccc4c(c3)OCO4)nc2s1	none (no result: AID504770, Mtb MbtI inh, Mtb MenB inh)
CCCCC(=O)Nc1ccc(I)c(C)n1	none
COc1cc(NC(=O)CS)cc(OC)c1	Mtb MbtI inh 90
Cc1[nH]n(-c2ccc(Cl)cc2)c(=O)c1C=O	Mtb MbtI inh 71
Cc1cc(N2S(=O)(=O)c3ccccc3S2(=O)=O)ccc1Br	none (no result: PV pol inh, Mtb MbtI inh, Mtb MenB inh)
CCOc1cc(CNc2ccc(O)cc2)ccc1OCc1ccc(Cl)cc1	PV pol inh 80 (no result: AID504770, Mtb MbtI inh, Mtb MenB inh)
COc1ccc2c(c1)CCc1c(C(=O)N3C(C)CCCC3C)noc1-2 (stereo not given)	AID504770 -3.05
Cc1sc(NC(=O)C2CC2)c(C#N)c1C	Mtb MbtI inh 90
N#Cc1c(N)[n+]([O-])c2ccccc2[n+]1[O-]	AID504770 -4.4
C=CCNC(=S)Nc1ccccc1	none
CNC(=O)C1C2C=CC3(O2)C1C(=O)N(C1CC1)C3C(=O)NCc1ccc(OC)cc1 (stereo not given)	Mtb MenB inh 47.9
COc1ccc(C(CC#N)c2ccccc2)cc1 (stereo not given)	none
CCS(=O)(=O)c1ccc2oc(SCC(=O)CSc3nc4cc(S(=O)(=O)CC)ccc4o3)nc2c1	Mtb MenB inh 45
Cc1ccc(S(=O)(=O)N(CCO)Cc2cc3cc(C)c(C)cc3[nH]c2=O)cc1	none
O=C(CC1CCCCC1)NCC1CCCO1 (stereo not given)	Mtb MenB inh 30.7
CCC(CC)NC(=O)c1cc(Cl)ccc1Cl	none
Cc1ccc(/C=C/C2=CC(=C(C#N)C#N)CC(C)(C)C2)o1	none
NC(=O)c1c(NC(=O)c2cc(-c3ccccc3)on2)sc2c1CCCC2	none (no result: Mtb MbtI inh)
O=C(CC1NCCN(Cc2ccccc2)C1=O)N/N=C/c1cc(Cl)cc(Cl)c1O (stereo not given)	none
C=C(C)c1cccc(C(C)(C)NC(=O)NC2CC2)c1	none
C=CCn1c(=O)[nH]c2nc3cc(N=CN(C)C)ccc3nc2c1=O	PV pol inh -6.0
CCOC(=O)c1cc(-c2ccc(OC)c(S(=O)(=O)N3CCc4ccccc43)c2)on1	none
CN=C1S/C(=C\c2ccc(Cl)cc2)C(=O)N1C	PV pol inh 88
Cn1c(=O)c2cn(-c3ccccc3)cc2n(C)c1=O	none (no result: PV pol inh, Mtb MbtI inh, Mtb MenB inh)
COC(=O)C(C#N)c1nc2ccccc2nc1Cl (stereo not given)	PV pol inh 83.0
COc1ccc(C(=S)N2CCCCC2)cc1OC	Mtb MbtI inh 82
CCOC1(C)C(=O)c2ccccc2N1Nc1ccccc1C(=O)CC (stereo not given)	none (no result: Mtb MbtI inh)
CCCCC(CC)CN=C(N)NC(N)=NCCCCCCN=C(N)NC(N)=NCC(CC)CCCC (stereo not given)	AID504770 -5.1, Mtb MbtI inh 55!
CSC(=C(C#N)C#N)N1CCOCC1	none
CC(=O)Nc1ccc(OCC(O)CN2CCCC2)cc1 (stereo not given)	none (no result: PV pol inh, Mtb MbtI inh, Mtb MenB inh)
N#Cc1c(-c2ccccc2)cc(-c2ccccc2)nc1SCC(O)CS(=O)(=O)Cc1ccccc1 (stereo not given)	PV pol inh 80 (no result: AID504770, Mtb MbtI inh, Mtb MenB inh)
COc1ccccc1/C=C/C(=O)OCC(=O)Nc1ccccc1C(C)C	none (no result: Mtb MenB inh)
CCCn1c2ccccc2c2cc(OC)ccc21	none
O=C(O)c1ccc(S(=O)(=O)Nc2ccc3oc(=O)sc3c2)cc1	Mtb MbtI inh 78 (no result: PV pol inh, Mtb MenB inh)
O=c1c(Cl)c(Nc2ccc(F)cc2)cnn1-c1ccccc1	PV pol inh 84.0
O=c1ccsn1Cc1ccccc1	AID504770 -9.2, Mtb MbtI inh 93
O=C(NCCc1ccc(O)c(O)c1)C(F)(F)F	Mtb MbtI inh 85 (no result: Mtb MenB inh)
Cc1cc(C)nc(N2CCNCC2)n1	none
CS(=O)(=O)c1ccc(Cl)c(NC(=O)c2ccc(C#N)cc2)c1	none
CCOC(=O)CC(=O)c1ccccc1	Mtb MenB inh 34
CC(O)(c1ccccc1)C(C)(O)c1ccccc1 (stereo not given)	none (no result: Mtb MbtI inh)
CC1(C)N=C2C(=[N+]1[O-])CCC/C2=N/O	none
CC1CCCC(C)N1C(=O)c1cc2sccc2n1Cc1ccc(F)cc1 (stereo not given)	none
N#Cc1ccc(CSc2nnnn2C2CC2)cc1	PV pol inh 35
C=CCNC(=S)C(=O)Nc1ccccc1	PV pol inh 81 (no result: Mtb MbtI inh)
N#Cc1cn(-c2ccccc2)nc1-c1cccnc1	none
NC(N)=Nc1nc2cc(Cl)ccc2o1	none
CN(C)S(=O)(=O)c1cccc(C(=O)N=C=S)c1	PV pol inh 70, Mtb MbtI inh 96
CC(C)CC(C(N)=O)N1C(=O)c2ccccc2C1=O (stereo not given)	none
NC(=S)N/N=C/c1ccc(N2CCOCC2)s1	Mtb MbtI inh 89
CCOc1ccc(C(=S)N2CCCC2)cc1	none
CCC(N)C12CC3CC(CC(C3)C1)C2 (stereo not given)	PV pol inh 86 (no result: Mtb MbtI inh)
NC(=O)C1CCN(c2nc(C3CC3)nc3c2nnn3Cc2ccccc2Cl)CC1	Mtb MenB inh 51.9
O=C(COC(=O)c1ccc(Br)cc1)NCc1ccccc1	none (no result: Mtb MenB inh)
CC(C)c1ccc(Cc2nnc(NN3CCOCC3)[nH]c2=O)cc1	none
CC12C=CC(O1)C1C(=O)N(c3ccccc3Cl)C(=O)C12 (stereo not given)	Mtb MbtI inh 66.2 (no result: Mtb MenB inh)
CC(=O)N(C(C)=O)S(=O)(=O)c1ccc(N=NN(C)C)cc1	none (no result: Mtb MbtI inh)
O=C1C(SCCO)=C(SCCO)C(=O)c2ccccc21	Mtb MbtI inh 91 (no result: AID504770)
CCOC(=O)c1cnc2ccccn2c1=O	none
COc1cc(/C=C2/C(=O)NN(c3ccc(Cl)cc3)C2=O)ccc1OC(=O)c1ccco1	Mtb MbtI inh 98.8
CCc1c(C)nc(SCCOc2ccc(OC)cc2)[nH]c1=O	none (no result: PV pol inh, Mtb MbtI inh, Mtb MenB inh)
CCCc1cc(=O)c2c(O)cccc2o1	none (no result: PV pol inh, Mtb MbtI inh, Mtb MenB inh)
CC1CCN(C(=O)c2ccc(Br)cc2)CC1	Mtb MenB inh 35.8
Cc1cccc(OCCNC(=O)c2cccnc2)c1	none (no result: Mtb MbtI inh)
O=C1CSC(=Nc2cccc3ccccc23)N1	none
O=C1CN(/N=C/c2ccc(-c3ccc([N+](=O)[O-])cc3)o2)C(=O)N1	none (no result: AID504770)
NC(=O)NC(CC(=O)O)c1ccc(Cl)cc1 (stereo not given)	none
Cc1ccc(CC(C#N)Sc2nnc(C)n2Cc2ccccc2)cc1 (stereo not given)	none
CC(=O)Oc1ccccc1-n1c(C)nc(=O)c(-c2ccccc2)c1C	AID504770 -4.5 (no result: Mtb MenB inh)
Nc1c(C(=O)Nc2ccccc2)nnn1Cc1ccccc1	none
CC1Sc2ccc(C(=O)NCc3ccccn3)cc2NC1=O (stereo not given)	PV pol inh 87.0, Mtb MbtI inh 86.8
CCn1c(=O)c2cc(C(=O)N(CCN(C)C)Cc3ccccc3)sc2c2ccccc21	PV pol inh 87 (no result: AID504770, Mtb MbtI inh, Mtb MenB inh)
CCn1c(CNC(=O)Cc2c(F)cccc2Cl)nnc1SC	none
Cn1c2c(c(=O)n(C)c1=O)C(c1ccccc1)C(C#N)=C(N)O2 (stereo not given)	PV pol inh 85 (no result: Mtb MbtI inh)
COc1ccc(Cc2nc(C)cc(Cl)n2)cc1Cl	none (no result: PV pol inh, Mtb MenB inh)
O=C1C(Nc2ccccc2)=CC(=O)c2ncccc21	PV pol inh 82.0 (no result: AID504770)
COc1ccc(C(=S)N2CCCC2)cc1OC	none
Cn1cc(NC(=O)N(Cc2ccco2)CC2CCCO2)c2ccccc2c1=O (stereo not given)	PV pol inh 82
O=C(Nc1ccccc1)Nc1ccc2snnc2c1	AID504770 -2.6
